From PubChem BioAssay (Tox21) come the findings set out here.

Assay [1] can be described thus: qHTS assay to test for compound auto fluorescence at 535 nm (green) in HEK293 cells (AID 720680).
Assay [2] can be described thus: qHTS assay to test for compound auto fluorescence at 460 nm (blue) in HEK293 cell free culture (AID 720681). Summed up: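 Test compounds were pinned into cell-free culture medium (DMEM with 10% FBS) and fluorescence was read directly at Ex/Em 405/460 nm. Signals were expressed as fluorescence equivalents of triamterene, with DMSO vehicle as control.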
The nature of assay [3]: qHTS assay to test for compound auto fluorescence at 535 nm (green) in HEK293 cell free culture (AID 720682). Summed up: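 No cells present: wells hold DMEM supplemented with 10% FBS, into which compound or vehicle is pinned. Green emission is then recorded (485 nm excitation, 535 nm emission) and scaled to fluorescein.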
Assay [4] in a line: qHTS assay to test for compound auto fluorescence at 590 nm (red) in HEK293 cell free culture (AID 720683). An outline of the steps:
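Tox21 10K library compounds were pinned into cell-free DMEM with 10% FBS and fluorescence was read at excitation 540 nm. Activity is expressed as Rose Bengal sodium equivalency.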

Assay [5] is described as follows: qHTS assay to test for compound auto fluorescence at 590 nm (red) in HepG2 cell free culture (AID 720684). Summed up:
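Readout: intrinsic compound fluorescence at 590 nm emission after 540 nm excitation, scaled to Rose Bengal sodium. Matrix was cell-free MEM with 10% FBS; DMSO vehicle wells served as control.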

A short description of assay [6]: qHTS assay to test for compound auto fluorescence at 460 nm (blue) in HepG2 cell free culture (AID 720685). An outline of the steps:
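Cell-free plates of MEM plus 10% FBS received 23 nL compound or DMSO vehicle; blue-channel (405/460 nm) intensity scored against triamterene as reference fluorophore.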

A short description of assay [7]: qHTS assay to test for compound auto fluorescence at 535 nm (green) in HepG2 cell free culture (AID 720686).
A short description of assay [8]: qHTS assay to test for compound auto fluorescence at 460 nm (blue) in HepG2 cells (AID 720687). Summed up:
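Cells (2,000/well in MEM with 10% FBS) attached overnight at 37 C, then were exposed to compound or DMSO for 1 hr at 37 C, 5% CO2. Fluorescence read at Ex/Em 405/460 nm, expressed as triamterene-equivalent signal.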

Assay [9] deals with Glucocorticoid receptor (Homo sapiens) (UniProt P04150). Briefly: qHTS assay to identify small molecule agonists of the glucocorticoid receptor (GR) signaling pathway (AID 720691; active = well fitted activation curve with a large enough effect in the signal ratio in the repeat runs, not every such curve was filed as active; inconclusive = weak or mixed curves, or effect the other way; inactive = no such curve, though single readings can be large or run the other way; the % refers to the signal ratio; note: potency is the fitted concentration of half-maximal effect). The conditions noted are these: GR-bla HeLa, beta-lactamase reporter ratio, 18 h. An outline of the steps: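 Steps: seed GR-bla HeLa cells, incubate 4 h at 37 C/5% CO2; pin-transfer DMSO-dissolved compounds; incubate 18 h at 37 C; add LiveBLAzer B/G FRET substrate; after 2 h at room temperature, measure fluorescence.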
Sequence of Glucocorticoid receptor (Homo sapiens) (P04150 whole entry, looked up): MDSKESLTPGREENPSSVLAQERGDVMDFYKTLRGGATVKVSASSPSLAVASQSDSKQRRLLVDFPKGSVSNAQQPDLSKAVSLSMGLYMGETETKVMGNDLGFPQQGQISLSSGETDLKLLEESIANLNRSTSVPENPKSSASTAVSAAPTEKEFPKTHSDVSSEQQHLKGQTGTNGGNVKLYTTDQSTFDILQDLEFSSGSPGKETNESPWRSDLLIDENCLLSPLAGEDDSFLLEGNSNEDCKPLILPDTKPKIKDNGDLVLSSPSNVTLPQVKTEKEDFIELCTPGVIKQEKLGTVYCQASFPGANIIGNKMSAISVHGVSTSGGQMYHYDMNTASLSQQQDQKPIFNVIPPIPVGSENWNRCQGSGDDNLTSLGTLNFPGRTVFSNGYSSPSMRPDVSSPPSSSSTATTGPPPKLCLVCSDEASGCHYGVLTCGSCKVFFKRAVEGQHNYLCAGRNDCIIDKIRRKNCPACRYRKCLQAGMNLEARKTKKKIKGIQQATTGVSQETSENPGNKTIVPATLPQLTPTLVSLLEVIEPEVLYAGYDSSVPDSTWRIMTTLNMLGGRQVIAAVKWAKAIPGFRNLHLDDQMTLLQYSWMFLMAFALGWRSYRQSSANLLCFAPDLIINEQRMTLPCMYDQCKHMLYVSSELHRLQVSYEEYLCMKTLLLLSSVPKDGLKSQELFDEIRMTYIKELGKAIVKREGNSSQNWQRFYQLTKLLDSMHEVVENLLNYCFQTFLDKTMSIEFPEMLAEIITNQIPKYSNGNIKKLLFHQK

Assay [10] has the same target. Briefly: qHTS assay to identify small molecule antagonists of the glucocorticoid receptor (GR) signaling pathway (AID 720692; active = well fitted inhibition curve with a large enough effect in the signal ratio in the repeat runs, not every such curve was filed as active; inconclusive = weak or mixed curves, or effect the other way; inactive = no such curve, though single readings can be large or run the other way; the % refers to the signal ratio). Summed up:
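Antagonism was scored as loss of dexamethasone-driven (5 nM final) reporter signal in HeLa cells bearing a glucocorticoid response element–beta-lactamase construct, after 18 h compound exposure at 37 C and 2 h FRET substrate loading.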

The nature of assay [11]: qHTS assay to identify small molecule antagonists of the glucocorticoid receptor (GR) signaling pathway - cell viability counter screen (AID 720693). Note: nearly all actives have a fitted effect of over 55% in size.
The nature of assay [12]: qHTS assay for identifying genotoxic compounds that show differential cytotoxicity against isogenic chicken DT40 cell lines with known DNA damage response pathways - wild type cell line (AID 743012). Note: nearly all actives have a fitted effect of over 60% in size. Note: potency is the fitted concentration of half-maximal effect. Summed up:
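Cytotoxicity in repair-proficient parental chicken DT40 cells serves as the comparator for Rad54/Ku70- and Rev3-deficient lines. Cells were exposed to compounds for 40 h at 37 C/5% CO2, and ATP-based luminescence (CellTiter-Glo) measured viability.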

Assay [13] in a line: qHTS assay for identifying genotoxic compounds that show differential cytotoxicity against isogenic chicken DT40 cell lines with known DNA damage response pathways - Rev3 mutant cell line (AID 743014). Note: nearly all actives have a fitted effect of over 55% in size. Note: potency is the fitted concentration of half-maximal effect.
Assay [14] is described as follows: qHTS assay to identify small molecule antagonists of the androgen receptor (AR) signaling pathway - cell viability counter screen (AID 743033; note: nearly all actives have a fitted effect of over 45% in size).
Assay [15] can be described thus: qHTS assay to identify small molecule antagonists of the androgen receptor (AR) signaling pathway using the MDA cell line - cell viability counter screen (AID 743041; note: nearly all actives have a fitted effect of over 45% in size). An outline of the steps: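 qHTS viability read-out; MDA-kb2 AR-luc; R1881-stimulated; 16 h exposure at 37C, 0% CO2; CellTiter-Fluor, 30 min; fluorescence intensity.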
The nature of assay [16]: qHTS assay for identifying genotoxic compounds that show differential cytotoxicity against isogenic chicken DT40 cell lines with known DNA damage response pathways - Rad54/Ku70 mutant cell line (AID 743015). Note: nearly all actives have a fitted effect of over 60% in size. Note: potency is the fitted concentration of half-maximal effect.
Assay [17] addresses Androgen receptor (Homo sapiens) (UniProt P10275). Description: qHTS assay to identify small molecule antagonists of the androgen receptor (AR) signaling pathway (AID 743035; active = well fitted inhibition curve with a large enough effect in the signal ratio in the repeat runs, not every such curve was filed as active; inconclusive = weak or mixed curves, or effect the other way; inactive = no such curve, though single readings can be large or run the other way; the % refers to the signal ratio). An outline of the steps:
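Steps: seed AR-UAS-bla GripTite HEK293 cells, incubate 4 h at 37C; pin in test compound, then add agonist R1881; incubate 16 h at 37C; add LiveBLAzer B/G FRET substrate, 2 h at room temperature; read fluorescence.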

Assay [18] shares this target. Description: qHTS assay to identify small molecule agonists of the androgen receptor (AR) signaling pathway (AID 743036; active = well fitted activation curve with a large enough effect in the signal ratio in the repeat runs, with a control signal flat, not every such curve was filed as active; inconclusive = weak or mixed curves, or effect the other way; inactive = no such curve, though single readings can be large or run the other way; the % refers to the signal ratio). An outline of the steps: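 Quantitative HTS of the Tox21 10K library in HEK293 cells bearing a stably integrated UAS-controlled beta-lactamase reporter. Compound exposure lasted 16 h at 37C. Reporter activity was detected by FRET substrate fluorescence after 2 h at room temperature.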

The target is the same in assay [19]. Briefly: qHTS assay to identify small molecule agonists of the androgen receptor (AR) signaling pathway using the MDA cell line (AID 743040; note: nearly all actives have a fitted effect of over 20% in size). An outline of the steps: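 Agonist activity is measured as luciferase luminescence in human MDA-kb2 cells whose MMTV reporter responds to both AR and GR. Compounds in DMSO incubate 16 h at 37C, 0% CO2, and ONE-Glo is read after 30 min.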

Assay [20] has the same target. Briefly: qHTS assay to identify small molecule antagonists of the androgen receptor (AR) signaling pathway using the MDA cell line (AID 743042; note: nearly all actives have a fitted effect of over 55% in size). Summed up: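 MDA-kb2 cells (human breast carcinoma, stably carrying an MMTV-luciferase reporter responsive to AR and GR) were plated at 3,000 cells/well and preincubated 5 hr at 37C, then given compound plus R1881 agonist for 16 h. ONE-Glo luminescence was read.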

Where [21] appears, read: activation: at 62.4 µM (top of the series) unless noted.

“And” between values parts separate entries of the source, which are not always exact repeats. Identical values can stand only once. Values without a mark were called inactive. Some compounds were tested as several samples or in several runs, with calls that do not always agree. The source made the active and inactive calls. Unless noted, calls come from the whole dose curve; as a rule, active = well fitted curve in the direction sought with a large enough effect in the repeat runs; inconclusive = weak or mixed curves; inactive = no such curve, though single readings can be large; an effect the other way counts as inactive or inconclusive.
% is set by controls: 0 for no effect and ±100 for the full control effect.

Sequence of Androgen receptor (Homo sapiens) (P10275 whole entry, looked up): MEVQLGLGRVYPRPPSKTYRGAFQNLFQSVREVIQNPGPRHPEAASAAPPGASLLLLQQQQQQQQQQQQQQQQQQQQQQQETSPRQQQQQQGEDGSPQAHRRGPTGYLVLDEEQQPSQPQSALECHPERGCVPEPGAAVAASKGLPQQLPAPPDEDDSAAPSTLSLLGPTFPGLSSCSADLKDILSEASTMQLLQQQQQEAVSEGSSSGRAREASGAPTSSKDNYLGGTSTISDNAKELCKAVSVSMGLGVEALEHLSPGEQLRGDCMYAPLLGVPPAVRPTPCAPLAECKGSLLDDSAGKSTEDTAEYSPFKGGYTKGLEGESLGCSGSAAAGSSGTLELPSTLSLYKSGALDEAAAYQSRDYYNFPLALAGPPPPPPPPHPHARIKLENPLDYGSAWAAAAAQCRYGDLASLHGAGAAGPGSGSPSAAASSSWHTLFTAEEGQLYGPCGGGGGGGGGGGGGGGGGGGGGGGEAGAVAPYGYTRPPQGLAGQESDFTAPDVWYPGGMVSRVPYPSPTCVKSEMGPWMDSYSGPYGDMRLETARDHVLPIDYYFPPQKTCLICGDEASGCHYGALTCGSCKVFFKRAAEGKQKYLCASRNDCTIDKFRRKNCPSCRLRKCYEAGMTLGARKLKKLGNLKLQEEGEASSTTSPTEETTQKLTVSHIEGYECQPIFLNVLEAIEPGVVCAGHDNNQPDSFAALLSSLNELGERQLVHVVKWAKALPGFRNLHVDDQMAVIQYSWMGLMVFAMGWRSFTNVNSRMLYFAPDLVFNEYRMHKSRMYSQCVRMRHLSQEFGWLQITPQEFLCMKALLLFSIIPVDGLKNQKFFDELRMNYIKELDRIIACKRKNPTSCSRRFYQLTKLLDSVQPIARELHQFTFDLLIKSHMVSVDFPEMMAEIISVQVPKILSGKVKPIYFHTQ

Turning to `Cc1cc(Cc2ccc(N)c(C)c2)ccc1N`, the compound was called inactive in assay [1], in [3], in [4], in assay [5], in [7] and in [8]. Further, the Potency entry in assay [2], in [6], in assay [9] (setting [21]), in [10], in [11] and in assay [14] was “inactive” throughout. Besides, the Potency entry in assay [15] is “inactive”. Moreover, the Potency in [12] was 61.1 µM (active); in assay [13], 68.6 µM (active) and 54.5 µM (active).
As for `COC(=O)Nc1nc2ccc(Sc3ccccc3)cc2[nH]1`, the compound was called inactive in assay [1], in assay [3], in assay [4], in assay [5], in [7] and in assay [8]. In addition, the Potency entry in assay [2], in assay [6], in assay [11], in assay [14] and in assay [15] was “inactive” in each case. Also, the activation is 2.86% [inconclusive] [at 29.2 µM] (active) in assay [9] (setting [21]) and 2.36% in assay [9] (at 62.4 µM (top of the series)). The Potency in assay [12] is 403 nM (active) and 217 nM (active); in [13], 285 nM (active) and 217 nM (active); in assay [16], 403 nM (active) and 386 nM (active).
On to `C[C@@H]1O[C@@H](OC[C@H]2O[C@@H](Oc3c(-c4ccc(O)c(O)c4)oc4cc(O)cc(O)c4c3=O)[C@H](O)[C@@H](O)[C@@H]2O)[C@H](O)[C@H](O)[C@H]1O`, for which the compound was called inactive in [1], in assay [3], in assay [4], in assay [5], in [7] and in assay [8]. In addition, the result in [17], in assay [18], in assay [19] and in [20] was inactive. Moreover, the Potency result in assay [2], in assay [6], in [9] (setting [21]), in assay [10], in assay [11] and in assay [12] was “inactive” in each case. Also, the Potency entry in [13], in [16], in assay [14] and in assay [15] was “inactive” throughout.
Regarding `CC1(C)O[C@@H]2C[C@H]3[C@@H]4C[C@H](F)C5=CC(=O)CC[C@]5(C)[C@H]4[C@@H](O)C[C@]3(C)[C@]2(C(=O)CO)O1`, the outcome in [1], in [3], in assay [4], in [5], in [7] and in assay [8] was inactive. Further, the Potency result in assay [2], in assay [6], in [11], in assay [12], in [13] and in assay [14] was “inactive” in each case. Besides, the Potency result in assay [15] was “inactive”. Also, in assay [9] (setting [21]), the Potency is 18.2 nM [inconclusive] (active) and 3.9 nM (active).
On to `CCCCCCOC(C)=O`, for which the compound was called inactive in [1], in assay [3], in [4], in assay [5], in [7] and in assay [8]. Further, the Potency result in assay [2], in [6], in assay [9] (setting [21]), in assay [10], in assay [12] and in [14] was “inactive” in each case. Moreover, the Potency result in assay [15] was “inactive”. For the same compound, the Potency was 54.5 µM (active) in [13] and 61.1 µM (active) in assay [16].
Turning to `CCCCCCC(C)(C)S`, the result in [1], in [3], in assay [4], in [5], in assay [7] and in assay [8] was inactive. Moreover, the Potency entry in [2], in assay [6], in assay [9] (setting [21]), in [10], in [11] and in assay [12] was “inactive” in each case. The Potency result in assay [13], in assay [14] and in assay [15] was “inactive” throughout.
For the compound `Cc1cc(NS(=O)(=O)c2ccc(N)cc2)no1`, the outcome in assay [1], in [3], in [4], in assay [5], in [7] and in assay [8] was inactive. Also, the Potency result in assay [2], in assay [6], in [9] (setting [21]), in assay [10], in [11] and in assay [12] was “inactive” in each case. Besides, the Potency entry in assay [13], in assay [14] and in assay [15] was “inactive” in each case.
